Rows were chosen to be rich in hits. Some 20% of all compounds tested hit in one or more screens of this group.
Shiga toxin inh: blocks Shiga toxin action in Vero cells. Vero cells, Shiga toxin protein synthesis inhibition reporter. inhibition, % at 38.7 µM. actives 9.2% (n = 290,000); in the data active means inhibition mostly above about 28%, no sharp cut-off; inactive means mostly below about 43%; further: 0% is about no effect
HCMV antiviral: inhibitors of human cytomegalovirus; actives 4.5% (n = 410,000); HFF cells, HCMV-luciferase reporter, 72 h; hits give low values; activity change, negative = inhibition, % at 57.5 µM; in the data active means activity change below about -60%; inconclusive means no clear call, values can overlap the other calls; inactive means above about -39%; further: on the % scale 0 is the no-effect control and ±100 the full control effect
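After 16 h attachment at 37C, HFF cells received test compound and HCMV-luciferase (1 PFU/cell); reporter luminescence read 72 h later, data normalized against buffer-only and known inhibitor Salinomycin.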
Pf growth 48h: P. falciparum growth inhibition at 48 hours (one generation). P. falciparum luciferase growth in erythrocytes, 48 h. Potency, µM (titrated, usually from 28.7 µM), for inactives: at the top dose activity change, negative = inhibition, hits mostly inhibitors. actives 5.9% (n = 310,000). AID 504832; further: potency means the concentration at half of the fitted maximal effect; on the % scale 0 is the no-effect control and ±100 the full control effect
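Erythrocytes infected with P. falciparum carrying an integrated firefly luciferase reporter (2% hematocrit, 0.1% parasitemia final) were exposed to compounds in RPMI 1640 with 0.5% Albumax at 37 C, 5% CO2. Growth inhibition was scored as reduced luminescence.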
Pf growth 96h: P. falciparum growth inhibition at 96 hour, primary screen for plastid delayed-death inhibitors | P. falciparum luciferase reporter growth, 96 h | Potency, µM (top dose mostly 28.7 µM), inactives show top-dose activity change, negative = inhibition, most hits filed as inhibitors | actives 6.9% (n = 320,000); further: potency means the concentration at half of the fitted maximal effect; on the % scale 0 is the no-effect control and ±100 the full control effect
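Readout is luminescence from an integrated firefly luciferase in P. falciparum. Red cells, 2% hematocrit and 0.05% parasitemia final, were cultured with compound through two parasite generations (96 hours) at 37 C, 5% CO2.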
CHX counter: affects cycloheximide protein synthesis inhibition readout, counter-screen; cell reporter, cycloheximide protein synthesis inhibition counterscreen; max response, %; actives 12% (n = 300,000); AID 2314; in the data active means max response mostly above about 13%, no sharp cut-off; inactive means mostly below about 14%; further: read at 38.3 µM for the half of the compounds with a filed dose; 0% is about no effect
Starred values were filed as active, the others as inactive. Unless noted, the call rests on the fitted dose curve; in most records, active means well fitted inhibition curve with a large enough effect; inconclusive means small, poorly fitted or top-dose-only effect, or another doubt; inactive means no such curve, though single readings can be large or run the other way.

How did O=c1c(N2CCCCC2)coc2ccccc12 do in these assays?
Shiga toxin inh: 55; HCMV antiviral: 4; Pf growth 48h: 60%; Pf growth 96h: 34%; CHX counter: 20*

What do the screens show for `CC1CCN(C(=O)c2c(NC(=O)c3ccccc3F)sc3c2CCC(C(C)(C)C)C3)CC1` (centres undefined)?
HCMV antiviral: -9

Results for COc1ccccc1/C=C/C=N/NC(=O)Cc1cccn1C ?
Shiga toxin inh: 26; HCMV antiviral: 11; Pf growth 48h: 21%; Pf growth 96h: -4%; CHX counter: -2

Results for COC(=O)CCn1c(C)cc(C(=O)COc2ccccc2C(N)=O)c1C ?
Shiga toxin inh: -11; HCMV antiviral: 10; Pf growth 48h: 13%; Pf growth 96h: 17%; CHX counter: 11

What do the screens show for `CC1CCCC(C)N1C(=O)CSc1nnc(COc2ccccc2)n1-c1ccccc1` (centres undefined)?
Shiga toxin inh: -10; HCMV antiviral: -15; Pf growth 96h: 15µM*; CHX counter: -2

How did O=C(O)c1ccc(-c2nc3ccccc3[nH]2)cc1 do in these assays?
Shiga toxin inh: -12; HCMV antiviral: -22; Pf growth 48h: 15%; Pf growth 96h: -2%; CHX counter: 1

How did Cc1ccc(/C=C/C(=O)Nc2nn[nH]n2)o1 do in these assays?
Shiga toxin inh: -8; HCMV antiviral: -29; Pf growth 48h: 13%; Pf growth 96h: inconclusive; CHX counter: -3

How did COc1ccc(N(CC(=O)N2CCOCC2)S(C)(=O)=O)cc1OC do in these assays?
Shiga toxin inh: -3; HCMV antiviral: 5; Pf growth 48h: -5%; Pf growth 96h: 13µM*; CHX counter: -4

How did O=C(c1ccc(Br)o1)N1N=C(c2ccc(Cl)cc2)CC1c1ccco1 (centres undefined) do in these assays?
Shiga toxin inh: 31; HCMV antiviral: inconclusive; Pf growth 48h: inconclusive; Pf growth 96h: 9.3µM*; CHX counter: 25

How did CCOc1ccc2cc(C3CC(c4ccco4)=NN3S(C)(=O)=O)c(Cl)nc2c1 (centres undefined) do in these assays?
Shiga toxin inh: -3; HCMV antiviral: 0; Pf growth 48h: inconclusive; Pf growth 96h: inconclusive; CHX counter: -2

What do the screens show for `COc1ccc(N2CCN(c3nc4ccc(C)cn4c(=O)c3C=O)CC2)cc1`?
Shiga toxin inh: 33; HCMV antiviral: 22; Pf growth 48h: inconclusive; Pf growth 96h: 0%; CHX counter: 3

Results for CCOc1ccccc1/C=N/Nc1cc(C)nc2ccc(C)cc12 ?
HCMV antiviral: 10; Pf growth 48h: -7%; Pf growth 96h: inconclusive; CHX counter: 14

How did c1ccc(COCCN2CCN(CCOCc3ccccc3)CC2)cc1 do in these assays?
Shiga toxin inh: 60; HCMV antiviral: -3; Pf growth 96h: -15%; CHX counter: 10

What do the screens show for `COc1ccc(NC(=O)NC2CCN(C(C)C)CC2)c(OC)c1`?
Shiga toxin inh: -5; HCMV antiviral: 10; Pf growth 96h: 4%; CHX counter: -4

What do the screens show for `OCCC1CN(Cc2ccc3nsnc3c2)CCN1CCc1ccccc1` (centres undefined)?
Shiga toxin inh: -7; HCMV antiviral: 71; Pf growth 48h: -5%; Pf growth 96h: 12µM*; CHX counter: -2

How did CSc1nnc(NC(=O)c2ccc3c(c2)OCO3)s1 do in these assays?
Shiga toxin inh: 69*; HCMV antiviral: 92; Pf growth 48h: 147%; Pf growth 96h: 264%; CHX counter: 48*

Results for O=C1C=C(N(CCO)Cc2ccccc2)c2ccccc2C1=O ?
Shiga toxin inh: -13; Pf growth 48h: 3.7µM*; Pf growth 96h: 0%; CHX counter: -1

What do the screens show for `CCC[C@H]1[C@@H](NC(=O)Nc2ccc(OC)cc2)CC[C@@]23CCCN2C(=O)CCC[C@@H]13`?
HCMV antiviral: -2

How did Cc1cc(OCC(=O)NCC2CCC(C(=O)O)CC2)c2c(C)c(Cc3ccccc3)c(=O)oc2c1 (centres undefined) do in these assays?
Shiga toxin inh: 11; HCMV antiviral: -10; Pf growth 48h: 12µM*; Pf growth 96h: 3.3µM*; CHX counter: -4

Results for NC(=S)n1[nH]c(-c2ccc([N+](=O)[O-])cc2)c(N=Nc2ccccc2[N+](=O)[O-])c1=O ?
Shiga toxin inh: 36; HCMV antiviral: -39; Pf growth 48h: 2%; Pf growth 96h: 29%; CHX counter: 7

Results for O=C(CC(=O)N/N=C/c1c(F)cccc1Cl)NCCc1ccccc1 ?
Shiga toxin inh: -6; HCMV antiviral: -30; Pf growth 48h: 2%; Pf growth 96h: inconclusive; CHX counter: -3

What do the screens show for `CN1CCN(c2ccc(NC(=O)c3ccc(Br)o3)cc2)CC1`?
Shiga toxin inh: 76*; HCMV antiviral: 20; Pf growth 48h: 139%; Pf growth 96h: inconclusive; CHX counter: 30*

What do the screens show for `COc1ccc(N=C2C(=Nc3ccc(OC)cc3)N(c3ccc(OC)cc3)C(=S)N2C)cc1`?
Shiga toxin inh: 19; Pf growth 48h: 5.2µM*; CHX counter: -2

Results for CCCCn1c(=N)n(CCOc2ccc(C)cc2)c2ccccc21 ?
Shiga toxin inh: -7; HCMV antiviral: -37; Pf growth 48h: 7.4µM*; Pf growth 96h: 14%; CHX counter: -6

What do the screens show for `O=C(Nc1sc2c(c1C(=O)O)CCCC2)c1ccc(Cl)cc1`?
Shiga toxin inh: 29; HCMV antiviral: 17; Pf growth 48h: 56%; Pf growth 96h: -8%; CHX counter: 19*

How did O=C(Nc1ccccc1Cl)c1ccccc1Cl do in these assays?
Shiga toxin inh: 8; HCMV antiviral: inconclusive; Pf growth 48h: 28%; Pf growth 96h: 46%; CHX counter: 14

How did NC(=O)c1ccccc1OCc1nc2ccccc2s1 do in these assays?
Shiga toxin inh: 97*; HCMV antiviral: 117; Pf growth 48h: 291%; Pf growth 96h: inactive; CHX counter: 34*

What do the screens show for `COc1cccc2c1Oc1ncccc1N(c1ccc(C(=O)NCc3ccccc3C)s1)C2`?
HCMV antiviral: -16

Results for CCN1CCC(N2CCN(c3ccc(Cl)cc3)CC2)CC1 ?
Shiga toxin inh: -4; Pf growth 48h: -1%; Pf growth 96h: 24%; CHX counter: 1

What do the screens show for `Cc1ccccc1C1=NOC2CN(C(=O)c3ccc4c(c3)OCO4)CC12` (centres undefined)?
HCMV antiviral: 46

How did COc1ccc(NS(=O)(=O)c2cc(C(=O)N3CCN(C/C=C/c4ccccc4)CC3)ccc2C)cc1 do in these assays?
HCMV antiviral: -33; Pf growth 48h: 12µM*; Pf growth 96h: inconclusive

How did Cn1c(=O)c2cc(NC(=O)NCCc3cccs3)ccc2n1Cc1ccccc1 do in these assays?
HCMV antiviral: -77*

Results for O=C(c1cc(-c2ccc(Cl)cc2)on1)N1CCCCCC1 ?
Shiga toxin inh: 109*; HCMV antiviral: 14; Pf growth 48h: 174%; Pf growth 96h: 270%; CHX counter: 27*

What do the screens show for `CN(CCO)c1cc(Sc2nc3ccccc3s2)c2nonc2c1[N+](=O)[O-]`?
Shiga toxin inh: -4; HCMV antiviral: -104*; Pf growth 48h: 42%; Pf growth 96h: 59%; CHX counter: -2

What do the screens show for `C=CCN(C(=O)CC(NC(C)=O)c1ccccc1)c1nc(-c2ccc(S(C)(=O)=O)cc2)cs1` (centres undefined)?
Shiga toxin inh: 79*; HCMV antiviral: 92; Pf growth 48h: 9.3µM*; Pf growth 96h: inconclusive; CHX counter: 31*

What do the screens show for `CN(C)CCN(Cc1ccccc1)c1ccnc(N(C)C)c1C#N`?
Shiga toxin inh: 38; HCMV antiviral: 18; Pf growth 48h: -28%; CHX counter: -1

Bioassay records deposited in PubChem BioAssay by National Center for Advancing Translational Sciences (NCATS).
